# The list is not random: actives were taken first. Their share in the collection is about 3.1%.
# Rin1 Abl inh = human Rin1-Abl interaction inhibition; P00519+Q13671; TR-FRET Rin1/Abl binding, biochemical; inhibition, % at 7.35 µM; 360,000 compounds, 0.4% hits; AID 588664; in the data active = inhibition above about 5%, passing the limit was not always enough
# UHRF1 binding = UHRF1 methyl-DNA binding inhibition; UHRF1 binding to methylated oligo, TR-FRET; 370,000 compounds, 0.75% hits; Q96T88; inhibition, % at 4.4 µM; AID 687016; in the data active = inhibition above about 21%;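 note: UHRF1 SRA domain binding a hemimethylated CpG hairpin DNA probe; 0% = median of test compound wells and 100% = reference inhibitor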
# Target sequence (Q96T88 whole entry, looked up, the tested form may be a part): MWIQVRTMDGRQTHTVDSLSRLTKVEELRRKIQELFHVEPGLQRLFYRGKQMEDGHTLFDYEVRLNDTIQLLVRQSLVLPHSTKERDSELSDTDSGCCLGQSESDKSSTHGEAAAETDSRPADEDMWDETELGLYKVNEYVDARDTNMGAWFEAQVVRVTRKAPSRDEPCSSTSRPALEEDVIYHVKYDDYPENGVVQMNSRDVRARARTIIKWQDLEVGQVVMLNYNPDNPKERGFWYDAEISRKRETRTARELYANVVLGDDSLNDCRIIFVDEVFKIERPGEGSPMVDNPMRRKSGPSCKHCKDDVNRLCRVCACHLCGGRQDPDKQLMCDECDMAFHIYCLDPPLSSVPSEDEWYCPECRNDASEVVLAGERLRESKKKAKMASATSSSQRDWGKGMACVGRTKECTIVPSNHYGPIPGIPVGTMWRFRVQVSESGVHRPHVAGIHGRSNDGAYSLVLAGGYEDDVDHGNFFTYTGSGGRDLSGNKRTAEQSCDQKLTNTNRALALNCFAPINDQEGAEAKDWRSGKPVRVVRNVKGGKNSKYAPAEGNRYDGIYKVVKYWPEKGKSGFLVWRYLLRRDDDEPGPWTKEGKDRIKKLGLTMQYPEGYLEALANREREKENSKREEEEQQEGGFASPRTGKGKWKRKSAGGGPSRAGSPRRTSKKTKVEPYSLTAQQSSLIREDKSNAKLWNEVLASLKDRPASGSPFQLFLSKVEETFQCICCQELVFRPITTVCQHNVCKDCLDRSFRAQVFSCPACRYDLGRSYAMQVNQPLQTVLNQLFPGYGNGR
# MBD2 inh = blocks human MBD2 binding to methylated DNA | 370,000 compounds, 0.31% hits | inhibition, % at 4.4 µM | TR-FRET, MBD2 binding to methylated oligonucleotide | AID 686964 | Q9UBB5; in the data active = inhibition above about 13%
# proKLK7 act = activates the human kallikrein-7 zymogen; purified proKLK7, EDANS-DABCYL substrate fluorescence; 100% is mature enzyme control, 0% vehicle; P49862; 370,000 compounds, 0.9% hits; activation, % at 7 µM; AID 652039;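 active = activation above the mean of all tested compounds plus 3 SD, computed per campaign excluding outliers beyond control limits, cut at about 13% in these data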
# LEDGF integ inh = blocks HIV-1 LEDGF/p75-dependent DNA integration; TR-FRET IN-LEDGF/p75 DNA integration, Eu/Cy5; inhibition, % at 3.7 µM; 370,000 compounds, 0.64% hits;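 active = inhibition above the screen-wide mean plus 3 SD, cut at about 13% in these data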;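 note: signal is the Cy5 over europium emission ratio at 671 and 618 nm; 0% = plate median of compound wells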
# Neddylation inh = blocks human cullin neddylation; TR-FRET cullin neddylation, biochemical; AID 651699; calls only at 25 µM; 360,000 compounds, 0.58% hits; in the data active = inhibition above about 36%
# Neddyl inh conf = confirmation of human cullin neddylation inhibitors; TR-FRET cullin neddylation biochemical assay; 1,800 compounds, 13% hits; calls only at 25 µM; shares compounds with Neddylation inh; in the data active = inhibition above about 40%;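 note: neddylation substrate is the cullin 1 ring ligase complex with SKP2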
# Numbers without * were called inactive; i = inactive; . = not tested or not shown; + = active, no number.
SMILES,Rin1 Abl inh,UHRF1 binding,MBD2 inh,proKLK7 act,LEDGF integ inh,Neddylation inh,Neddyl inh conf
Cc1cc(C)n(-c2ccc3nnc(C)n3n2)n1,2.3,23.9*,6.8,2.0,-2.5,+,i
CCN(CC)c1ccc(/C=N/NC(=O)c2cccc(N3CCCC3=O)c2)cc1,-3.4,-2.4,-6.0,1.8,2.2,+,.
OC1(c2ccc(Cl)c(Cl)c2)C[n+]2ccccc2N1Cc1ccccc1 (stereo not drawn),-1.0,0.5,3.4,2.2,0.9,.,.
CCCCc1c(O)n2c(nc3ccccc32)[nH]c1=O,1.8,-0.1,-5.4,0.4,1.3,+,+
COc1cc2cc(CN(CCCN3CCOCC3)C(=O)Nc3ccccc3F)c(=O)[nH]c2cc1OC,-3.4,1.3,2.3,0.8,3.3,+,i
CCOCCCn1c(C)nc2c(c1=O)c1nc3ccccc3nc1n2-c1ccc(C)cc1,-2.8,.,.,.,.,+,i
O=C(NCCCN1CCOCC1)c1ccc2c(c1)N(Cc1ccc(F)cc1)CCS2,-6.8,0.7,3.0,-11.8,2.2,.,.
Cc1nnc(NC(=O)CSc2nnc(C)n2Cc2ccccc2)s1,2.9,4.3,5.4,1.5,-4.3,i,.
Cc1ccc(-c2cc(C(=O)NCc3ccccn3)c3ccccc3n2)cc1,-4.4,-1.9,-1.8,-3.5,-1.9,+,i
Cc1ccc(N2C(=O)C3C4C=CC(C4)C3C2=O)cc1C (stereo not drawn),-3.4,-4.1,2.2,0.4,-2.1,i,.
Cc1ccc(NS(=O)(=O)c2cccc(C(=O)N/N=C/c3ccc4c(c3)OCCO4)c2)c(C)c1,-2.5,-3.3,-0.1,-5.8,-3.6,+,i
Cc1nc(S/C(=C/c2ccc(-c3cc(Cl)ccc3C)o2)C(=O)O)n[nH]1,-1.8,-2.7,-3.9,-0.2,1.4,i,.
COCCn1c(C)cc(/C=C(\C#N)C(=O)OC(C)C(=O)Nc2ccc(NC(C)=O)cc2)c1C (stereo not drawn),0.4,-2.0,1.6,-0.2,-3.6,+,i
COc1ccccc1C=NNC(=O)C(=O)NN=Cc1ccccc1OC,0.3,0.3,3.2,-17.8,-5.7,+,i
O=C1C(=O)c2ccccc2C(O)=C1c1ccccc1F,-7.0,-11.4,-15.3,-0.5,-3.9,i,.
CC(C)C1=CC(=Nc2ccc(S(N)(=O)=O)cc2)C=C(C(C)C)C1=O,2.8,3.2,-1.8,0.3,0.7,i,.
CC(=O)c1ccccc1NC(=O)COC(=O)/C(=C/c1ccccc1)n1nnnc1C,4.1,2.5,0.1,0.1,-0.9,i,.
O=C(N[C@H](C(=O)N1CCC[C@H]1C(=O)NC1CCCC1)C1CCCCC1)C1CC1,.,-7.0,1.0,0.5,2.5,.,.
Cc1ccccc1NC(=O)NNC(=O)c1ccc2ccccc2c1O,6.5,-1.7,3.9,-0.2,-6.9,+,+
CC1CN=C(N(C(=O)Nc2ccccc2)c2ccc(S(=O)(=O)N3CCOCC3)cc2)S1 (stereo not drawn),-2.1,3.0,-5.3,0.1,0.7,i,.
CCc1cc(=O)oc2cc(C)cc(OCC(=O)C(C)(C)C)c12,3.2,2.2,1.0,6.1,-1.1,.,.
CCOc1cc(/C=C/C(=O)Nc2ccc(C(=O)NCCN(CC)CC)cc2)ccc1OCC(C)C,-1.5,1.3,-1.3,-19.9,-2.6,+,+
CC(=O)Nc1ccc(C(=O)COC(=O)CCN2C(=O)C3CC=CCC3C2=O)cc1 (stereo not drawn),1.6,2.2,0.7,0.0,6.6,+,i
Cc1ccc(C(=O)CCC(=O)Nc2ccc(C)cn2)cc1,3.6,28.9*,-4.2,-0.2,4.5,i,.
Cc1c(C(=O)N2CCCCC2)c(S(=O)(=O)N2c3ccccc3CC2C)c(C)n1C (stereo not drawn),-0.3,22.7*,2.4,0.1,3.3,i,.
COc1ccccc1NC(=O)NNC(=O)c1ccc2ccccc2c1O,-2.1,1.0,1.9,-3.5,-1.7,+,i
Cc1ccc(-n2nc(C)c(/C=N/n3c(C)n[nH]c3=S)c2Cl)cc1,1.8,-0.5,2.0,0.1,-1.1,+,i
O=C(O)CC1(c2ccc(F)cc2)C2CC3CC(C2)CC1C3 (stereo not drawn),0.6,-1.1,0.5,0.7,-0.5,i,.

# High-throughput results as filed in PubChem BioAssay.
